{"source": "ChEMBL document CHEMBL3988442", "about": "“University of Dundee, Small-Polar-MMV Screening Library” (2021)"}
{"biological_target": "T1, Aspartate--tRNA(Asp/Asn) ligase (Mycobacterium tuberculosis (strain ATCC 25618 / H37Rv)) (UniProt P9WFW3)", "T1 sequence (whole entry)": "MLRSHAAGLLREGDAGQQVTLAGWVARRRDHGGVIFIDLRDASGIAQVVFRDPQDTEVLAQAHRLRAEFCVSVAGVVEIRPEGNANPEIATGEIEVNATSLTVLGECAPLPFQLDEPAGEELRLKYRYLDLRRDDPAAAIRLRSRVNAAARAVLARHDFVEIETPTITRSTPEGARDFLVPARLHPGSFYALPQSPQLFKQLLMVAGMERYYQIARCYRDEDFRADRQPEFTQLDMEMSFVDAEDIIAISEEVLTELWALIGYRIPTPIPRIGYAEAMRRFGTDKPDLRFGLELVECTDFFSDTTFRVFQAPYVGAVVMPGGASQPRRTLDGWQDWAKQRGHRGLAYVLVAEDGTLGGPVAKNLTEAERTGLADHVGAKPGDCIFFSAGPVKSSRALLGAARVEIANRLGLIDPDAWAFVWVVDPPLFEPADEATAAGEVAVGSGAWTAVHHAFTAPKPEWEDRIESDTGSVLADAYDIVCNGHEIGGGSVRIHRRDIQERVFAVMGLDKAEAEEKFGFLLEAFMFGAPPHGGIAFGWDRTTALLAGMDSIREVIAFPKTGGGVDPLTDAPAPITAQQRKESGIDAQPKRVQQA", "experiment": "Assay for Asp RNA synthetase-1 from Mycobacterium tuberculosis", "format": "functional", "design": "scale not given: in the data most compounds retested in dose-response had high values", "conditions": "30 µM", "units": {"Percent Effect": "%"}}
{"smiles": "CCOc1ccnc(N2CCN(C(=O)c3cn[nH]c3CC)CC2)n1", "Percent Effect": -1.77}
{"smiles": "CCn1cc2c(n1)CN(Cc1nccs1)CC2COCC1CC1", "note": "(stereo not given)", "Percent Effect": 5.78}
{"smiles": "COc1cc2nc(C)n(CC(=O)NCCCN(C)C)c(=O)c2cc1OC", "Percent Effect": -0.232}
{"smiles": "CCN(C1CCS(=O)(=O)C1)S(=O)(=O)c1cccc2cc(C)cnc12", "note": "(stereo not given)", "Percent Effect": -1.66}
{"smiles": "CC(NC(=O)N1CCC(n2cncn2)CC1)c1ccc(F)cc1F", "note": "(stereo not given)", "Percent Effect": -3.4}
{"smiles": "CC(C(=O)NCc1cccc(N2CC=CC2)c1)n1cccn1", "note": "(stereo not given)", "Percent Effect": -1.41}
{"smiles": "Cc1nc(C)n(C2CCCN(C(=O)c3csnn3)C2)n1", "note": "(stereo not given)", "Percent Effect": 9.97}
{"smiles": "COc1ccc2cc(C(=O)N3CCCCC3CC(N)=O)[nH]c2c1", "note": "(stereo not given)", "Percent Effect": -1.12}
{"smiles": "CC(C#N)CSc1ccccc1NCC(=O)Nc1ccc(F)cc1", "note": "(stereo not given)", "Percent Effect": 2.19}
{"smiles": "CCc1nc(C2CCCN(C(=O)c3cccc4cn[nH]c34)C2)no1", "note": "(stereo not given)", "Percent Effect": 4.75}
{"smiles": "CN1CCOC(CNCc2coc(-c3ccccc3)n2)C1", "note": "(stereo not given)", "Percent Effect": -1.77}
{"smiles": "CNc1nc2c(s1)C(c1c(Cl)cccc1Cl)CC(=O)N2", "note": "(stereo not given)", "Percent Effect": 50.9}
{"smiles": "Cc1cc(C(=O)O)cc(S(=O)(=O)Nc2ccc3c(c2)OCO3)c1C", "Percent Effect": 11.6}
{"smiles": "O=C(CC1CCCC1)N1CCCC1c1nc(O)cc(-c2ccccn2)n1", "note": "(stereo not given)", "Percent Effect": -2.84}
{"smiles": "Cc1nc(CN2C[C@@H]3CN(C(=O)c4cnccn4)C[C@@H]3C2)cs1", "Percent Effect": -0.661}
{"smiles": "Cc1nc(N2CCN(C(=O)c3ccsc3)CC2)c2cnn(C)c2n1", "Percent Effect": 5.51}
{"smiles": "Cn1cnc2c(N3CCCC3)nc(C3CCNCC3)cc21", "Percent Effect": 3.17}
{"smiles": "COc1ncccc1C(=O)N1CCN(C(=O)Cc2ccccn2)CC1", "Percent Effect": 4.26}
{"smiles": "Cc1cnccc1CN1CC[C@@](C)(O)[C@H](Oc2ccccc2)C1", "Percent Effect": -5.05}
{"smiles": "O=C(Cc1ccccn1)N1CCN(C(=O)c2cccc3[nH]ncc23)CC1", "Percent Effect": -2.75}
{"smiles": "CN(C(=O)CN1CCOC(Cn2cccn2)C1)c1nccs1", "note": "(stereo not given)", "Percent Effect": 5.6}
{"smiles": "N#Cc1ccc(C(=O)N2CCC3(CC2)C(=O)Nc2ccccc23)cn1", "Percent Effect": 6.62}
{"smiles": "Cn1cc(CN2CCOCC3(C2)CN(c2ccccc2)C(=O)CO3)cn1", "note": "(stereo not given)", "Percent Effect": 5.42}
{"smiles": "CC(O)CN1CCC(CNCc2cccc(C(N)=O)c2)CC1", "note": "(stereo not given)", "Percent Effect": -0.954}
{"smiles": "O=C1NC2(CCN(Cc3cccnc3)CC2)CC1c1ccncc1", "note": "(stereo not given)", "Percent Effect": 7.31}
{"smiles": "COc1cc(CNC(=O)NCc2c(C)cc(C)[nH]c2=O)ccc1C", "Percent Effect": -3.59}
{"smiles": "Cc1cc(NC(=O)NCC(C)O)n(C)n1", "note": "(stereo not given)", "Percent Effect": -2.68}
{"smiles": "O=C1CCC(C(=O)NCc2nn(-c3ccccc3)c3c2CCC3)CN1", "note": "(stereo not given)", "Percent Effect": -2.23}
{"smiles": "Cc1ccc(N2CC3(CCN(C(=O)c4ccoc4)C3)C2)nn1", "Percent Effect": -1.37}
{"smiles": "COCC1CN(Cc2ccsc2)Cc2nn(C)cc21", "note": "(stereo not given)", "Percent Effect": 15.7}
{"smiles": "Cc1nnc2n1CCN(Cc1csc(-c3ccc(F)cc3)n1)C2", "Percent Effect": 2.74}
{"smiles": "Nc1nccc(-c2c[nH]nc2C2CCCCC2)n1", "Percent Effect": 6.92}
{"smiles": "CC(C)N1CCCC(CCCc2ccccn2)(C(=O)O)C1", "note": "(stereo not given)", "Percent Effect": 1.98}
{"smiles": "CCn1cc2c(n1)C(COC)CN(C(=O)COc1ccccc1C)C2", "note": "(stereo not given)", "Percent Effect": 2.12}
{"smiles": "CN(C)S(=O)(=O)c1ccc(OCCNCCn2cccn2)cc1", "Percent Effect": -6.56}
{"smiles": "Cc1ncc(CNC(=O)Cc2ccc(Cl)cc2)c(C2CCCN2C)n1", "note": "(stereo not given)", "Percent Effect": 0.551}
{"smiles": "CC(O)CN1CCN(C(=O)c2ccc(Cn3cccn3)cc2)CC1", "note": "(stereo not given)", "Percent Effect": 5.51}
{"smiles": "O=C(c1cccs1)N1C[C@H]2CC[C@@]3(N=C(c4ccccc4)NC3=O)[C@H]2C1", "Percent Effect": -3.42}
{"smiles": "CCn1nc2c(cc1=O)CN(Cc1nc3ccccc3c(=O)[nH]1)CC2", "Percent Effect": -3.91}
{"smiles": "COCc1noc(C2(c3ccc(F)cc3)CCOCC2)n1", "Percent Effect": -2.06}
